Records with an inconclusive call do not appear. Where a call stands in place of a potency, no number is given. Active and inactive are the calls of the source. The call rests on the fitted dose curve; in most records, active means well fitted curve in the direction sought with a large enough effect; inconclusive means small, poorly fitted or top-dose-only effect, or another doubt; inactive means no such curve, though single readings can be large; an effect the other way counts as inactive or inconclusive.

In one experiment the target is Calcium and integrin-binding protein 1 (Homo sapiens) (UniProt Q99828). Put plainly: Validation qHTS for Identification of Calcium Integrin Binding protein 1 (CIB1) Competitor (AID 1508618). The conditions noted are these: CIB1-GST / FITC-alphaIIb peptide fluorescence polarization; series mostly up to 114 µM. The method in brief: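 Displacement of FITC-alphaIIb peptide (100 nM) from CIB1-GST (1 uM) is monitored by polarization in quantitative HTS format; buffer carries 5 mM CaCl2 and 125 mM NaCl at pH 7.4, incubations are at room temperature.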
Chain of Calcium and integrin-binding protein 1 (Homo sapiens) (Q99828 whole entry, looked up): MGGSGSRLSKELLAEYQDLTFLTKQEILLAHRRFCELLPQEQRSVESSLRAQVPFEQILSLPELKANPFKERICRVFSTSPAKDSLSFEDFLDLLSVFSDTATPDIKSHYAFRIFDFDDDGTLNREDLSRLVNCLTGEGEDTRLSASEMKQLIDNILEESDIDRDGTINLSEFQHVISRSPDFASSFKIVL
Turning to `CCn1cc(C(=O)O)c(=O)c2cc(F)c(N3CCNC(C)C3)c(F)c21` (configuration not stated), the Potency result is “inactive”.
Same read-out and setting: with `C1COC(NC(C2CC2)C2CC2)=N1` the entry was “inactive”.
Same read-out and setting: with `CCCc1nn(C)c2c(=O)[nH]c(-c3cc(S(=O)(=O)N4CCN(C)CC4)ccc3OCC)nc12` the entry was “inactive”; with `CC(=O)Oc1ccccc1C(=O)O`, “inactive”; with `O=NN(CCCl)C(=O)NCCCl`, “inactive”.
The same measure, in the same setting: the same measure for `NC(=O)c1cnccn1`: “inactive”; for `CCCCNc1cc(C(=O)O)cc(S(N)(=O)=O)c1Oc1ccccc1`: “inactive”.
`OC(CCN1CCCCC1)(c1ccccc1)C1CC2C=CC1C2` (configuration not stated): the Potency result is “inactive”.
The same measure, in the same setting: the same measure for `Cn1cnc([N+](=O)[O-])c1Sc1ncnc2nc[nH]c12`: “inactive”; for `O=C1CCC(N2C(=O)c3ccccc3C2=O)C(=O)N1` (configuration not stated): “inactive”; for `Cc1cccc(-c2[nH]c(C(C)(C)C)nc2-c2ccc3nccnc3c2)n1`: “inactive”.
Same read-out and setting: the same measure for `CCCC(CCC)C(=O)O`: “inactive”; for `Nc1nc2ccc(OC(F)(F)F)cc2s1`: “inactive”.
The same measure, in the same setting: with `O=c1n(CCCN2CCN(c3cccc(Cl)c3)CC2)nc2ccccn12` the entry was “inactive”.
For the compound `Nc1nc2c(ncn2COCCO)c(=O)[nH]1`, the Potency entry was “inactive”.
Turning to `Clc1cccc(Cl)c1NC1=NCCN1`, the Potency entry is “inactive”.
Same read-out and setting: the same measure for `CCc1cncnc1N1CCN(Cc2nc3ccc(C(F)(F)F)cc3[nH]2)CC1`: “inactive”; for `O=C(O)CCc1ccc(NCc2cccc(Oc3ccccc3)c2)cc1`: “inactive”; for `O=C1CCc2cc(OCCCCc3nnnn3C3CCCCC3)ccc2N1`: “inactive”.
On the same count and under the same terms, the same measure for `Cc1oncc1C(=O)Nc1ccc(C(F)(F)F)cc1`: “inactive”; for `NNCCc1ccccc1`: “inactive”; for `Oc1ccc(C2CNCCc3c2cc(O)c(O)c3Cl)cc1` (configuration not stated): “inactive”.
Same read-out and setting: the same measure for `Cc1cn[nH]c1`: “inactive”; for `CC(C)C[C@H](NC(=O)[C@@H](O)[C@H](N)Cc1ccccc1)C(=O)O`: “inactive”.
Regarding `Cc1ccccc1C(OCCN(C)C)c1ccccc1` (configuration not stated), the Potency entry was “inactive”.
As for `CCOC(=O)C1=C[C@]2(CC)CCCN3CCc4c(n1c1ccccc41)[C@@H]32`, the Potency entry was “inactive”.
The same measure, in the same setting: the same measure for `Cc1[nH]c(=O)c(C#N)cc1-c1ccc2nccn2c1`: “inactive”; for `Cc1[nH]c(=O)c(C#N)cc1-c1ccncc1`: “inactive”.
As for `O=c1[nH]cnc2[nH]ncc12`, the Potency entry is “inactive”.
Still for that read-out and setting: the same measure for `Nc1ccc(S(=O)(=O)Nc2ccnn2-c2ccccc2)cc1`: “inactive”; for `CCC(C)N(C)C(=O)c1cc2ccccc2c(-c2ccccc2Cl)n1` (configuration not stated): “inactive”.
On the same count and under the same terms, with `NC[C@H](O)c1ccc(O)c(O)c1` the entry was “inactive”; with `CC(C)(C)NCC(O)c1ccc(O)c(CO)c1` (configuration not stated), “inactive”; with `NCCCC(N)(C(=O)O)C(F)F` (configuration not stated), “inactive”.
On the same count and under the same terms, the same measure for `CC(C)NCC(O)COc1ccc(COCCOC(C)C)cc1` (configuration not stated): “inactive”.
Consider `NS(=O)(=O)c1cc2c(cc1Cl)NC=NS2(=O)=O`, for which the Potency result was “inactive”.

For a further experiment the target is unchanged. Nature of the experiment: Primary qHTS for Identification of Calcium Integrin Binding Protein 1 (CIB1) Competitor (AID 1508620).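 Further: GST tagged CIB1 binding a fluorescein labelled alphaIIb integrin peptide tracer; top concentration of the series differs between compounds.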 The conditions noted are these: CIB1-GST / FITC-alphaIIb peptide fluorescence polarization; series mostly up to 57.7 µM. The method in brief:
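Fluorescence polarization competition: GST-tagged CIB1 (1 uM final) preincubated with compound 15 min at room temperature, then FITC-labelled alphaIIb peptide (100 nM final) added. After 15 min at room temperature, polarization read at Ex 480/Em 540.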
For `CCn1cc(C(=O)O)c(=O)c2cc(F)c(N3CCNC(C)C3)c(F)c21` (configuration not stated), the result was inactive.
Turning to `C1COC(NC(C2CC2)C2CC2)=N1`, the result was inactive.
In the case of `CCCc1nn(C)c2c(=O)[nH]c(-c3cc(S(=O)(=O)N4CCN(C)CC4)ccc3OCC)nc12`, the result was inactive.
Same read-out and setting: the same measure for `CC(=O)Oc1ccccc1C(=O)O`: “inactive”.
The same measure, in the same setting: the same measure for `O=NN(CCCl)C(=O)NCCCl`: “inactive”; for `NC(=O)c1cnccn1`: “inactive”.
On to `CCCCNc1cc(C(=O)O)cc(S(N)(=O)=O)c1Oc1ccccc1`, for which the outcome was inactive.
As for `OC(CCN1CCCCC1)(c1ccccc1)C1CC2C=CC1C2` (configuration not stated), the result was inactive.
The same measure, in the same setting: the same measure for `Cn1cnc([N+](=O)[O-])c1Sc1ncnc2nc[nH]c12`: “inactive”; for `O=C1CCC(N2C(=O)c3ccccc3C2=O)C(=O)N1` (configuration not stated): “inactive”.
Still for that read-out and setting: with `Cc1cccc(-c2[nH]c(C(C)(C)C)nc2-c2ccc3nccnc3c2)n1` the entry was “inactive”; with `CCCC(CCC)C(=O)O`, “inactive”.
As to `Nc1nc2ccc(OC(F)(F)F)cc2s1`, the outcome was inactive.
On the same count and under the same terms, with `O=c1n(CCCN2CCN(c3cccc(Cl)c3)CC2)nc2ccccn12` the entry was “inactive”.
The same measure, in the same setting: with `Nc1nc2c(ncn2COCCO)c(=O)[nH]1` the entry was “inactive”; with `Clc1cccc(Cl)c1NC1=NCCN1`, “inactive”; with `CCc1cncnc1N1CCN(Cc2nc3ccc(C(F)(F)F)cc3[nH]2)CC1`, “inactive”.
`O=C(O)CCc1ccc(NCc2cccc(Oc3ccccc3)c2)cc1`: the result was inactive.
Still for that read-out and setting: the same measure for `O=C1CCc2cc(OCCCCc3nnnn3C3CCCCC3)ccc2N1`: “inactive”; for `Cc1oncc1C(=O)Nc1ccc(C(F)(F)F)cc1`: “inactive”; for `NNCCc1ccccc1`: “inactive”.
Regarding `Oc1ccc(C2CNCCc3c2cc(O)c(O)c3Cl)cc1` (configuration not stated), the result was inactive.
Consider `Cc1cn[nH]c1`, for which the outcome was inactive.
As to `CC(C)C[C@H](NC(=O)[C@@H](O)[C@H](N)Cc1ccccc1)C(=O)O`, the outcome was inactive.
Same read-out and setting: the same measure for `Cc1ccccc1C(OCCN(C)C)c1ccccc1` (configuration not stated): “inactive”; for `CCOC(=O)C1=C[C@]2(CC)CCCN3CCc4c(n1c1ccccc41)[C@@H]32`: “inactive”; for `Cc1[nH]c(=O)c(C#N)cc1-c1ccc2nccn2c1`: “inactive”.
Same read-out and setting: the same measure for `Cc1[nH]c(=O)c(C#N)cc1-c1ccncc1`: “inactive”.
Same read-out and setting: with `O=c1[nH]cnc2[nH]ncc12` the entry was “inactive”; with `Nc1ccc(S(=O)(=O)Nc2ccnn2-c2ccccc2)cc1`, “inactive”; with `CCC(C)N(C)C(=O)c1cc2ccccc2c(-c2ccccc2Cl)n1` (configuration not stated), “inactive”.
As for `NC[C@H](O)c1ccc(O)c(O)c1`, the result was inactive.
As to `CC(C)(C)NCC(O)c1ccc(O)c(CO)c1` (configuration not stated), the result was inactive.
The same measure, in the same setting: with `NCCCC(N)(C(=O)O)C(F)F` (configuration not stated) the entry was “inactive”.
The same measure, in the same setting: the same measure for `CC(C)NCC(O)COc1ccc(COCCOC(C)C)cc1` (configuration not stated): “inactive”; for `NS(=O)(=O)c1cc2c(cc1Cl)NC=NS2(=O)=O`: “inactive”.

For the origin of these results see PubChem BioAssay (NCATS).
